ALDH1A1 block: qHTS Assay for Inhibitors of Aldehyde Dehydrogenase 1 (ALDH1A1) | AID 1030, 2008 | Aldehyde dehydrogenase 1A1 (Homo sapiens), P00352 | actives 7.3% (n = 220,000) | Purified ALDH1A1, NADH fluorescence, propionaldehyde substrate | Potency, µM (doses to about 75.3 µM), inactives show at the top dose activity, negative = inhibition, hits mostly inhibitors;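 also: potency is read from the fitted curve at half-maximal effect; plate controls were no enzyme wells and a reference inhibitor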
HPGD inh: qHTS Assay for Inhibitors of HPGD (15-Hydroxyprostaglandin Dehydrogenase); 15-hydroxyprostaglandin dehydrogenase [NAD(+)] (Homo sapiens), P15428; purified HPGD, NADH fluorescence kinetic, PGE2 substrate; Potency, µM, without a hit: at the top dose activity change, negative = inhibition, hits mostly inhibitors; actives 4.3% (n = 150,000); AID 894, 2007; also: potency is read from the fitted curve at half-maximal effect
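NADH formation kinetics: reaction with 30 uM PGE2 and 1 mM NAD+ (final), 20 nM enzyme, Tris-HCl pH 8 with Tween 20, after 15 min compound preincubation at room temperature. Fluorescence change, last versus first of five reads.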
LMNA splice mod: qHTS Assay for Modulators of Lamin A Splicing; Potency, µM (titrated, usually from 46.1 µM), for inactives: at the highest dose ratio change, negative = inhibition, usual class: inhibitors; actives 0.01% (n = 200,000); AID 1487, 2009; HeLa LMNA splicing GFP/RFP minigene ratio, 48 h; active = well fitted inhibition curve with a large enough effect in the signal ratio, with a control signal flat, not every such curve was filed as active; inconclusive = small, poorly fitted or top-dose-only effect, or effect the other way, or a change in a side signal; the % refers to the signal ratio; also: potency is read from the fitted curve at half-maximal effect
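S3 HeLa cells stably expressing lamin A-EGFP splicing minigene plus DsRed2, 600 cells/well, 48 h compound exposure at 37C. Laser-scanning cytometry; analysed as GFP (500-530 nm)/RFP (575-640 nm) total intensity ratio; 0.5% DMSO vehicle.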
12-hLO inh: qHTS Assay for Inhibitors of 12-hLO (12-human lipoxygenase); AID 1452, 2008; Potency, µM (top dose mostly 57.1 µM), without a hit: top-dose activity change, negative = inhibition, usual class: inhibitors; purified 12-hLO, xylenol orange hydroperoxide absorbance; actives 0.12% (n = 150,000); active = well fitted inhibition curve with a large enough effect; inconclusive = small, poorly fitted or top-dose-only effect; also: potency is read from the fitted curve at half-maximal effect; nearly all actives have a fitted effect of over 55% in size
Target sequence (P18054 whole entry, looked up): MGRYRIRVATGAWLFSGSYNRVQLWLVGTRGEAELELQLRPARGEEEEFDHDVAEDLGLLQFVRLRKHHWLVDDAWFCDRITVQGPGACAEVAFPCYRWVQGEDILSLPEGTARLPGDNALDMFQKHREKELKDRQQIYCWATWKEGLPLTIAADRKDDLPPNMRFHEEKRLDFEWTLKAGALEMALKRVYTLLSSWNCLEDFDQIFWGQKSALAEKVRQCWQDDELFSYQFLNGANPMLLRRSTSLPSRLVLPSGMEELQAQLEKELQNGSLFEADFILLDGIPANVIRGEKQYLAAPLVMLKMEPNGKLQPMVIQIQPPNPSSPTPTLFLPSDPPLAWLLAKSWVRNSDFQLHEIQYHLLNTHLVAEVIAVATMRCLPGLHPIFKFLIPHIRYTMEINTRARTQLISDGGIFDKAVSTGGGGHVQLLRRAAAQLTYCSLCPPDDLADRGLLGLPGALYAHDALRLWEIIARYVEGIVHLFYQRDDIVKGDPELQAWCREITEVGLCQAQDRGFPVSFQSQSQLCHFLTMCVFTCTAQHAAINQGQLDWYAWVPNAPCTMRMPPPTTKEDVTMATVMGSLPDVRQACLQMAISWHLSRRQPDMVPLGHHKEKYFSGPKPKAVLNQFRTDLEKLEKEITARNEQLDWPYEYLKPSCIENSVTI
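Lipoxygenase turnover measured by absorbance at 573 and 405 nm after Fe-XO development. Human 12hLO 150 nM, arachidonate 40 uM, pH 7.0 Hepes buffer with detergent; 15 min compound preincubation, 30 min reaction.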
PNC inhibitor: High Content Assay for Compounds that inhibit the Assembly of the Perinucleolar Compartment; PC3M PTB-GFP, PNC prevalence imaging, 16 h; stronger effect = lower value; activity change (PNC), negative = inhibition, % at 10 µM; actives 3.1% (n = 140,000);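 active = readout at or below -70, meaning at least 70% loss of cells showing the perinucleolar compartment, a nuclear body marking cancer cells; inconclusive = readout between -30 and a set limit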;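 also: plate controls were DMSO wells for no effect and camptothecin positive control wells for full effect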
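Read-out is percentage of cells bearing a perinucleolar compartment, from automated 20x imaging of fixed, Hoechst-stained PC3M PTB-GFP cells. Cells were seeded 4 h, then exposed 16 h to compound (23 nl of library stock) in duplicate plates.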
Starred values were filed as active, the others as inactive; ? = inconclusive; . = not tested or not shown; ! = not confirmed by another sample; [ ] = remark or other dose. Rows were chosen to be rich in hits. Some 10% of all compounds tested hit in one or more screens of this group. Unless noted, calls follow the shape of the dose curve; as a rule, active = well fitted inhibition curve with a large enough effect (not every such curve was filed as active); inconclusive = small, poorly fitted or top-dose-only effect, or another doubt; inactive = no such curve, though single readings can be large or run the other way. Unless noted, % is scaled to controls: 0 for no effect and ±100 for the full control effect.

SMILES	ALDH1A1 block	HPGD inh	LMNA splice mod	12-hLO inh	PNC inhibitor
O=C(/C=C/c1ccco1)N1CCN(S(=O)(=O)c2cccs2)CC1	7.1µM*	.	-13%[46 µM]	.	.
O=c1/c(=C/c2ccccn2)sc2nc3ccccc3n12	6%	-8%	?	-2%	-20
COc1cccc(-c2cc(C(=O)N3C(C)CCCC3C)no2)c1 (centres undefined)	?	8.9µM*	7%	0%	-91*
COCCOC(=O)c1c(C)nc(SCC(=O)Nc2ccc(OC)cc2)c(C#N)c1-c1ccco1	?	-18%	5%	8%	-111*
COc1ccc(/C=C2\SC(=N)N(c3nccs3)C2=O)cc1OC	7%	?	?	0%	-11
O=C1C2CC=C(Cl)CC2C(=O)N1CC1Cc2ccccc2CO1 (centres undefined)	22µM*	22µM*	-3%	-21%	-6
COc1ccc(S(=O)(=O)NCc2c(-c3ccccc3)noc2C)c(OC)c1	2.5µM*	.	.	.	.
COc1ccc2o/c(=N\O)c(C(=O)Nc3ccccc3OC)cc2c1	?	13µM*	-15%	2%	18
O=C(NCc1ccco1)c1nc2c(nnn2Cc2ccccc2Cl)c(=O)[nH]1	-1%	14µM*	?	-1%	2
Cc1ccc(S(=O)(=O)NCC(=O)OCN2C(=O)c3ccccc3C2=O)cc1	4µM*	-6%	4%	-2%	12
O=C(/C(Br)=C/Nc1cc(Cl)ccc1Cl)C(F)(F)F	16µM*	?	-12%	1%	?
Cc1cnc(CNc2cc(-c3cccc(NS(C)(=O)=O)c3)ncn2)cn1	-7%	.	-1%	.	.
C=CCn1c(CCn2c3ccccc3c3ccccc32)n[nH]c1=S	?	?	-15%	-8%	-6
CCOc1ccc(NCc2nc3ccccc3n2CCOc2ccccc2)cc1	-13%	-12%	?	-6%	-113*
N/C(CN1CCCC1=O)=N\OC(=O)c1ccccc1Cl	17%	-14%	-6%	2%	-87*
NC(=S)N/N=C\c1ccc(-c2cccc(Cl)c2Cl)o1	32µM*	?	?	?	10
COC(=O)c1sc(NC(=O)c2ccc(Cn3cc(Cl)cn3)o2)c(C#N)c1C	3.5µM*	16µM*	?	-8%	6
CC(=O)CSc1nnc2c3ccccc3nc(C(C)(C)C)n12	3.5µM*	.	-5%[46 µM]	.	.
Cc1ccccc1CN1C(=O)c2ccccc2Sc2ccc(C(=O)NCCc3ccccc3)cc21	.	.	-14%[46 µM]	.	.
CN1CCN(c2ccc([N+](=O)[O-])cc2C(=O)c2ccc(Br)cc2)CC1	28µM*	-12%	?	-14%	-14
Cc1nc2cncnc2n(Cc2ccccc2)c1=O	14%	.	?	.	.
COc1ccccc1Oc1ccc(N/C=C/C(=O)C(C)(C)C)cc1	-15%	.	?	.	.
O=C1CC(Nc2ccc(N3CCOCC3)cc2)C(=O)N1Cc1ccccc1 (centres undefined)	?	5%	-9%	?	-119*
Cc1ccc(NC(=O)Cn2cccc2)c(Br)c1	-4%	14µM*	15%	1%	?
S=C(Nc1ccc(Oc2ccc(NC(=S)NC3CCCCC3)cc2)cc1)NC1CCCCC1	-1%	-19%	?	1.3µM*	?
SMILES	ALDH1A1 block	HPGD inh	LMNA splice mod	12-hLO inh	PNC inhibitor
O=c1c(-c2ccc(F)cc2)nc2cnc(Nc3ccccc3)nc2n1C[C@H]1CCCO1	25%	.	23%	.	.
COc1cc(-c2nc(S(=O)(=O)c3ccccc3)c(N3CCOCC3)o2)cc(OC)c1OC	10µM*	-2%	15%	1%	14
O=C(C[N+]1(CC#Cc2ccccc2)CCCCC1)c1ccc(Cl)cc1	22µM*	.	0%[46 µM]	.	.
CCCCn1nnnc1NCc1cccnc1	10%	-14%	9%	11%	9
FC(F)(F)c1nc(-c2cccnc2)ncc1-c1nnnn1-c1ccccc1	5%	-11%	-10%	-4%	-26
COc1ccc(Oc2ncc3nc(-c4cn(C)c5ccccc45)c(=O)n(C)c3n2)cc1	4%	.	8%	.	.
Cc1csc2nc(CNC(=O)C3CCCCC3)cn12	3%	16µM*	-4%	1%	-26
CC1CCCN(c2nc3c(c(=O)n(C)c(=O)n3C)n2CCSc2nc3ccccc3s2)C1 (centres undefined)	14µM*	-24%	?	-2%	6
CCCCN1C(=O)C(NC(C)=O)c2cc(Br)ccc21 (centres undefined)	0.18µM*	-10%	2%	1%	-11
COc1ccc(-c2nc3sc(CCNC(=O)C(=O)Nc4cc(C)cc(C)c4)c(C)n3n2)cc1	.	.	1%[46 µM]	.	.
COc1ccc(CCC(=O)NCc2nc3cccnc3n2Cc2ccccc2)cc1	.	.	12%[46 µM]	.	.
COCCCN1C(=O)c2[nH]nc(-c3cc(C)cc(C)c3O)c2C1c1ccc(O)c(OC)c1 (centres undefined)	-6%	.	-10%	-10%	15
Cc1ccc(NC(=O)N2CCC(CN3CCCCC3)CC2)c(Cl)c1	.	.	2%[46 µM]	.	.
O=C(Nc1nnc(SCC(=O)N2CCOCC2)s1)c1ccccc1	-7%	32µM*	?	-1%	-89*
Cc1noc(C)c1C(=O)N1CCC[C@@]2(CCN(c3ccccc3)C2)C1	-4%	-3%	.	-18%	.
COCCNc1nc(-c2ccccc2CN(C)C)nc2ccccc12	7%	-9%	-6%	5%	.
COc1ccc(NC(=O)C(c2ccccc2)N(C)C(=O)c2ccc(=O)[nH]c2)cc1 (centres undefined)	-8%	-12%	?	0%	?
CCC(c1nnc(SCC(=O)Nc2ccc(C(C)=O)cc2)n1C1CCCCC1)N(C)C (centres undefined)	7%	-16%	6%	0%	1
NC(=O)C1CCN(S(=O)(=O)c2ccc(N3CCCCS3(=O)=O)cc2)CC1	.	.	-5%[46 µM]	.	.
CC(=O)Nc1c(C)nn(-c2ccccc2)c1N1CCC(C(=O)NCc2ccc(F)cc2)CC1	.	.	9%[46 µM]	.	.
Nc1ncn([C@@H]2O[C@H](CO)[C@@H](O)[C@H]2O)c(=O)n1	22µM*!	-8%	?	-6%	.
CCCc1cc(C(=O)Nc2sc3c(c2C#N)CCC3)no1	11µM*	28µM*	?	-7%	40
O=C(/C=C/c1ccccc1)c1cc(Br)ccc(=O)c1O	7.1µM*	20µM*	?	?	-21
COC(=O)c1ccc2c(=O)n(CC3CCCO3)c(SCC(=O)Nc3ccccc3Cl)nc2c1 (centres undefined)	16%	-9%	1%	-1%	19
O=C(/C=C/c1ccccc1)N1CCN(Cc2nc3ccccc3c(=O)[nH]2)CC1	?	32µM*	-7%	4%	4
